TRHR ag = TRH receptor (human) agonism | P34981 | TRHR cells, calcium flux fluo-8, FDSS agonist mode | activation, % at 2 µM | 360,000 compounds, 0.18% hits; further: 0% is about no effect
Target sequence (P34981 whole entry, looked up): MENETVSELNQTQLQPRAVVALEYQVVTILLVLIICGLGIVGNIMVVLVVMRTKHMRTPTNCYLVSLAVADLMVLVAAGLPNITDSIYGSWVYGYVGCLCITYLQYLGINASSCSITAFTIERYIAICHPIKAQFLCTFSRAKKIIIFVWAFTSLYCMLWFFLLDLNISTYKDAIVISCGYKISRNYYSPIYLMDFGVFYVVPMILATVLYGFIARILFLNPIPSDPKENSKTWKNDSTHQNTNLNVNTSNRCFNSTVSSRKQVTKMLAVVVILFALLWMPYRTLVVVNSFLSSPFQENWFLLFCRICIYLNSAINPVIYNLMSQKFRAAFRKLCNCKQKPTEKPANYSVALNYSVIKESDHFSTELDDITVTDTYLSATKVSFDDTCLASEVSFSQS
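TRHR-expressing cells loaded with fluo-8 calcium dye; 23 nL library compound pin-transferred, kinetic FDSS fluorescence (Ex 480/Em 530) recorded about 180 s for agonist-induced calcium release, before a 10 nM TRH EC20 addition for potentiator mode.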
D1 antagonist = antagonists of human D1 dopamine receptor; HEK293 TREx D1 cells, calcium flux, dopamine EC80; hits give low values; P21728; activity change, negative = inhibition, % at 10 µM; 360,000 compounds, 3.2% hits; in the data active means activity change below about -30%; further: on the % scale 0 is the no-effect control and ±100 the full control effect
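Tetracycline-induced HEK293 T-REx cells with force-coupled D1 receptor were loaded with a no-wash calcium dye. Compound was added after a 10 s baseline and read kinetically for 180 s; EC80 dopamine was then added and calcium flux followed another 180 s.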
D1 agonist = human D1 receptor agonism. P21728. HEK293 T-REx D1 cells, calcium flux, agonist mode. activation, % at 2 µM. 360,000 compounds, 1% hits; further: 0% is about no effect
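Agonism was scored from calcium flux recorded over 180 s (1 read/s) after pintool compound addition, following a 10-cycle baseline. Cells were inducible force-coupled HEK293 TREx D1, plated overnight at 30 C and loaded with no-wash calcium dye.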
D1 PAM = potentiators of human D1 dopamine receptor; potentiation, % at 10 µM; HEK293 TREx D1 cells, calcium flux, dopamine EC20 potentiation; P21728; 360,000 compounds, 0.036% hits; in the data active means potentiation above about 30%; further: 0% is about no effect
TRHR PAM = TRH receptor (human) allosteric enhancement. enhancement, % at 2 µM. 360,000 compounds, 0.66% hits. TRHR cells, fluo-8 calcium fluorescence, EC20 TRH enhancement; in the data active means enhancement above about 30%; further: 0% is about no effect
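Enhancer read-out: after compound pinning and an initial kinetic agonist-mode read, an EC20 of TRH (10 nM final) was injected and fluo-8 calcium signal (Ex 480/Em 530) followed at 1 s/cycle for 100 cycles in TRHR-expressing cells.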
* = called active by the depositor; · = no result shown. Most compounds without a hit are left out; they make up all but 4.7% or so of the library. Unless noted, no stated cut-off is given here; in the data, active means activation above about 30%; inactive means the rest.

SMILES	TRHR ag	D1 antagonist	D1 agonist	D1 PAM	TRHR PAM
COc1cccc(NC(=O)C2CCCN(S(=O)(=O)c3cccc4cccnc34)C2)c1 (stereo not given)	-0.3	-34.9*	1.3	-2.3	4.0
Cc1ccc(Nc2cc(C)nc3ccc(C)cc23)cc1	0.2	-33.0*	4.2	-6.3	8.9
O=C(CCC1N=C2c3ccccc3N=C(SCc3ccc(Cl)cc3)N2C1=O)NC1CCCCC1 (stereo not given)	0.1	15.3	4.3	3.1	-1.6
Cc1ccc(C)c(N2CCN(CCCNC(=O)c3cnn(-c4cccc(Cl)c4)c3C3CCN(C(=O)OC(C)(C)C)CC3)CC2)c1	-0.4	10.1	5.7	2.8	-7.2
O=C(NCc1ccco1)c1ccccc1NS(=O)(=O)c1ccc(Cl)s1	1.2	·	20.8	-1.4	-10.6
Cc1ccc(C(=O)NNC(=O)c2ccc(NS(=O)(=O)c3cccs3)cc2)o1	-0.1	12.1	3.4	-3.3	32.2*
Cc1cnc(NC(=O)C2CC=CCC2)s1 (stereo not given)	1.5	15.2	0.6	-3.4	-0.3
Cn1nnnc1SCC(=O)Nc1cccc([N+](=O)[O-])c1	0.3	7.7	0.3	-2.0	-2.3
COc1ccccc1N(C(=O)c1ccncc1)c1nc(-c2ccc([N+](=O)[O-])cc2)cs1	-0.7	-38.4*	3.6	-1.8	-1.4
CCCOc1ccc(C(=O)N(Cc2cccs2)c2ccc(C)cc2)cc1	2.6	-22.9	23.1	0.4	1.0
COc1ccc(N(CC(=O)NC2CC3CCC2C3)S(=O)(=O)c2ccc(C)c([N+](=O)[O-])c2)cc1 (stereo not given)	-0.1	-10.4	1.7	-5.7	12.8
Cc1cccc(-n2nnnc2S(C)(=O)=O)c1	0.3	-51.5*	3.8	-1.4	4.4
COC(=O)c1ccccc1NC(=O)CSc1nc2ccccc2nc1Cc1ccccc1OC	0.0	-14.3	2.2	-3.8	-4.2
O=C(CN1C(=O)c2ccccc2C1=O)NC1CCCCC1	-1.2	-19.9	1.6	0.1	-2.0
C=CCc1ccccc1OCC(O)CN1CCN(CCN2C(=O)c3cccc4cccc(c34)C2=O)CC1 (stereo not given)	-0.8	-69.3*	5.7	-7.8	11.0
O=C(Nc1ccc([N+](=O)[O-])cc1)Nc1ccc2c(c1)OCCO2	1.5	-40.9*	38.5*	-14.1	-8.2
O=C(COc1ccccc1)N=C1SC2CS(=O)(=O)CC2N1c1ccc(F)cc1 (stereo not given)	0.3	-27.4	5.2	-9.2	-3.7
O=C(COc1ccc(Cl)cc1)NCc1nnc(SCC(=O)Nc2ccccc2)o1	-0.1	0.1	-0.7	1.9	-2.8
Cc1ccc(N2CCN(Cc3nnc(-c4ccccc4F)o3)CC2)c(C)c1	-0.1	-50.1*	11.2	-3.5	-3.8
COc1ccc(Cl)cc1NC(=O)Nc1cccc([N+](=O)[O-])c1C	0.7	-64.1*	7.4	-17.0	-1.0
CCOC(=O)c1cn[nH]c1N	-0.8	-2.9	3.2	8.0	4.9
O=C(O)CCN(Cc1ccccc1)S(=O)(=O)c1ccc(Cl)cc1F	0.0	-37.9*	1.6	-2.4	3.6
O=C(CBr)N1CCc2ccccc2C(c2ccccc2)C1 (stereo not given)	-0.8	-7.0	0.2	1.6	-8.1
CCNC(=O)COC(=O)c1ccc(NS(=O)(=O)c2ccc3c(c2)OCCO3)cc1	0.2	-2.1	3.4	4.5	15.7
Cc1cc(C)nc(/N=C(\N)Nc2ccc(S(=O)(=O)O)cc2)n1	0.3	5.2	2.1	-1.4	-12.1
SMILES	TRHR ag	D1 antagonist	D1 agonist	D1 PAM	TRHR PAM
CCOC(=O)N1CCN(C(=O)COc2ccc3c(c2)C(=O)CC2(CCN(C(C)=O)CC2)O3)CC1	0.1	0.2	4.1	-2.0	-2.5
Brc1cccc(-c2nnc(CN3CCN(c4ccccn4)CC3)o2)c1	-0.1	4.3	2.1	-2.0	-2.8
COC(=O)CSc1nnc(Cc2ccccc2)n1-c1ccc(C)cc1	-0.3	11.9	-2.5	-1.1	-3.0
O=C(Nc1ccc(-c2nc3ccccc3s2)c(O)c1)c1ccc(Br)cc1	0.3	-33.3*	-0.4	2.4	7.6
COc1ccccc1NC(=O)CSc1nnc(Cc2cccn2C)n1CCc1ccccc1	0.1	-31.1*	3.2	-7.0	-8.6
Cc1csc(NC(=O)c2ccc(OCC3CCCO3)cc2)n1 (stereo not given)	-0.1	-59.0*	13.5	-7.0	1.6
CN(Cc1ccco1)c1ncnc2ccc(-c3ccc4c(c3)OCCO4)cc12	-0.4	4.0	0.2	-1.6	0.3
Cc1cc([N+](=O)[O-])nn1CCCC(=O)Nc1ccc(Cl)cc1Cl	-0.3	-38.5*	0.1	-6.8	0.9
CN(C)C(=O)C(CCN1CCC(O)(c2ccc(Cl)cc2)CC1)(c1ccccc1)c1ccccc1	1.0	-21.3	39.9*	-5.8	-8.7
CCOc1ccc(N(CC(=O)NC2CCCC2)C(=O)CCC(=O)Nc2ccccn2)cc1	-0.1	20.3	-0.2	2.2	1.6
Cc1cccn2c(=O)cc(COc3cccc(NC(=O)Nc4cccc(Cl)c4)c3)nc12	0.1	-59.1*	0.6	-2.2	-1.2
O=C(C1CCN(S(=O)(=O)c2cccc3cccnc23)CC1)N1CCN(c2ccccc2)CC1	-0.2	-22.6	-1.0	-5.7	-5.0
CCOc1ccc(S(=O)(=O)Nc2cccnc2)cc1	-0.1	0.6	4.5	1.6	0.3
COc1nnc(-c2ccc(N3CCCCC3)c(NC(=O)c3ccc(Cl)cc3)c2)c2ccccc12	-1.0	-1.1	1.8	-1.8	39.2*
CCCN(CC(=O)Nc1ccccc1OC)C(=O)Cc1ccc2c(c1)CCC2	0.6	-0.2	1.1	-1.1	-0.4
O=C(c1ccc(F)cc1)C1CCN(C(=O)Nc2ccc(F)cc2)CC1	0.5	-30.2*	5.7	-9.8	-3.1
COc1ccc(-c2nc3cc(C(C)C)ccc3o2)cc1NC(=O)c1ccc(C)c(Cl)c1	-0.1	-10.1	5.0	6.5	-1.7
CCN(CC)CCN(C(=O)c1ccc2ncsc2c1)c1nc2cc3c(cc2s1)OCO3	0.3	-45.7*	1.1	-3.2	-2.2
CCC(CO)Nc1ncnc2c1cnn2-c1ccc(Cl)cc1 (stereo not given)	0.4	-0.9	2.4	-7.6	-5.8
O=C(CSc1nnnn1-c1ccccc1)CC(=O)Nc1ccc(Cl)cc1	-0.2	-33.9*	6.9	-4.5	-3.2
Cc1ccc[n+](CC(=O)Nc2cc(C(F)(F)F)ccc2Cl)c1	0.0	3.1	2.3	-2.6	-4.1
O=C(N/N=C/c1cc(Cl)cc([N+](=O)[O-])c1O)c1ccccc1NS(=O)(=O)c1cccs1	1.2	-30.4*	4.0	-3.0	-2.2
COc1ccc(Cl)cc1NC(=O)NC1CCCCC1	-0.7	-5.7	1.2	8.8	31.5*
